ChEMBL document CHEMBL3988442, “University of Dundee, Small-Polar-MMV Screening Library” (2021)
Screen size: about 48,000 compounds; about 13,000 (27%) showed an effect of 50% or more. Some of the results follow.

Tested on: Wolbachia pipientis
Assay: Anti-Wolbachia Cell-Based Screen
Type: functional
Set-up: scale not given: in the data most compounds retested in dose-response had high values
Conditions: 5 µM

Compound | Percent Effect
CCc1c(C)nc2cc(C3CCN(Cc4cccc(F)c4)C3)nn2c1O (stereo not given) | 98.22%
Cc1cc(C)n(CC2CCCN2C(=O)c2ccc(C(N)=O)cn2)n1 (stereo not given) | -1.212%
O=S(=O)(Cc1ccccc1)c1nnc(N2CCOCC2)s1 | 4.64%
Cc1cnn(CCNCc2nc(-c3ccsc3)oc2C)c1 | -10.22%
CC(C)C(C(=O)NC1CCOCC1)n1cnc2cc(F)c(F)cc21 (stereo not given) | 3.744%
C[C@@H]1CN(C(=O)Nc2cccc(OC(F)F)c2)CC(C(N)=O)O1 (stereo not given in full) | -8.405%
CCOCCCNCc1cc(O)c2cc(C)ccc2n1 | -26.14%
CCNC(=O)NC(=O)CN1CCC(c2c[nH]c3ccc(OC)cc23)CC1 | -12.44%
O[C@@H]1CN(Cc2ccncc2)C[C@H]1Oc1ccccc1 | 125.9%
CCC(=O)NC1CCN(c2cccc(CC)c2)CC1 | -2.51%
Cn1cc(C(=O)CC2CCCN2C(=O)c2coc3ccccc23)cn1 (stereo not given) | 99.8%
Cc1cnn(CC(C)NCc2cc(=O)n3ccccc3n2)c1 (stereo not given) | 4.155%
CCc1ncc2c(n1)CN(Cc1nc3c(F)cccc3[nH]1)CC2 | -2.409%
CN1C(=O)CC[C@]12CC[C@@H](NC(=O)NCc1cccnc1)CC2.O=C(O)C(F)(F)F | 120.2%
COCCC(=O)N1CCCC1c1cccc(C)c1C (stereo not given) | 3.518%
Cc1nonc1CN(C)Cc1cnn(-c2ccc(Cl)cc2)c1 | 133.6%
CS(=O)(=O)N1CC2(CCN(CC3CC3)C2)Cc2ccccc21 (stereo not given) | 119.1%
CS(=O)(=O)NCCC(=O)NCc1cccnc1-n1cnc2ccccc21 | 11.61%
Cc1ccc(C)c2c(O)cc(CN3CCNC(=O)C3C)nc12 (stereo not given) | -11.58%
O=C(CCN1CCCCC1)N1CCC(Cc2ccc(CO)cc2)C1 (stereo not given) | -4.228%
COCCCNC(=O)c1c[nH]c2ccc(OC)cc12 | -17.1%
CN(Cc1nncn1C)C(=O)c1cc(COc2ccccc2)[nH]n1 | -18.45%

Compound | Percent Effect
COc1ccc(CNC(C)c2ccc3[nH]c(=O)[nH]c3c2)cc1 (stereo not given) | 1.768%
Cc1ccc(-c2nc(CC(=O)NCC3CCOC3)cs2)o1 (stereo not given) | 7.713%
O=C(NCCCNc1cccnc1)c1ccc2nccn2c1 | 1.237%
Fc1ccc(-c2nc(CN3CCOC(Cn4cccn4)C3)co2)cc1 (stereo not given) | 92.05%
CN(C)C(=O)C1(Oc2ccc(Cl)cc2)CCNCC1 | -10.8%
CCS(=O)(=O)N1CCC[C@]2(C(=O)N(C)C)CN(c3ccccn3)C[C@@H]2C1.O=C(O)C(F)(F)F | -14.88%
CC(C)NC(=O)[C@]12COC[C@H]1CN(Cc1cnn(C)c1)C2 | 82.27%
O=C1CC2(CCN(c3nncs3)C2)CN1c1ccccc1 (stereo not given) | 7.339%
N#Cc1ccc(NCc2cccnc2N2CCC(C(N)=O)CC2)cn1 | 11.59%
CO[C@H]1CCN(C(=O)c2ccc3oc(C)cc3c2)C[C@@]12CCCO2 | 93.08%
CC(C)N(C)C(=O)Cn1ncc(N(C)CCc2ccccc2)cc1=O | -17.71%
CC(C)(C)C(=O)N1CCCC1c1nccnc1Cl (stereo not given) | 155.8%
CCOCC(=O)N1CCC(c2nccn2CC2CC2)CC1 | 4.34%
CC(C)c1ncncc1C(=O)N1CCN(Cc2cccnc2)CC1 | 115.2%
CC(C)(C)C(=O)NC[C@H]1Cn2c(-c3ccccc3)cnc2CO1 | -8.442%
CO[C@@H]1CC[C@H]2[C@H]1OCCN2CCOCc1ccccc1.O=C(O)C(F)(F)F | 11.38%
Cc1cc(-n2cccn2)ccc1CN1CCOCC(CN(C)C)C1 (stereo not given) | -16.76%
CN(C(=O)c1cnc(N2CCOCC2)nc1)C1Cc2ccccc2C1 | -2.733%
CC(NS(C)(=O)=O)C(=O)N(C)Cc1csc(-c2ccccc2)n1 (stereo not given) | -10.17%
CNC(=O)c1n[nH]c2c1C(c1cccc3[nH]ccc13)CC(=O)N2 (stereo not given) | 8.838%
O=c1[nH]c2c(-c3ccccn3)nsc2c(=O)n1C1CCCCC1 | 110.2%
COc1ncnc(N(C)C)c1NC(=O)Cc1c[nH]c2ccc(F)cc12 | -15.56%

Compound | Percent Effect
CC(c1ccco1)N(C(=O)NCc1ccon1)C1CC1 (stereo not given) | 5.216%
Cc1oncc1C(=O)N1CC[C@H]2[C@H]1CCN2S(C)(=O)=O | 102.2%
CC(C)CN1C(=O)CC[C@H]2CN(Cc3ncc[nH]3)CC[C@H]21 | -0.2124%
COc1ccc(-c2nccn2CCN2CCCCC2)c(OC)c1OC | -1.363%
Cn1ccnc1C(=O)NC[C@@H]1OC[C@H]2CN(CC3CC3)CC[C@H]21.O=C(O)C(F)(F)F | -43.28%
COCCN1CCC(c2nc3ccc(NC4CCC4)cn3n2)CC1.O=C(O)C(F)(F)F | 99.27%
Cc1nc(N2CCC3(CCCN(CCO)C3=O)C2)c2sccc2n1 (stereo not given) | -11.1%
CCn1cnc2c(c(Br)nn2C)c1=O | -4.609%
Oc1cccc(CNCCC2CCCO2)c1 (stereo not given) | 17.11%
Cc1nc(C(C)C)sc1C(=O)N(C)CCCc1cnn(C)c1 | -1.065%
O=C(O)C(=O)O.c1ccc2c(c1)SCCC2NCc1ccc(N2CCOCC2)cc1 (stereo not given) | -0.4171%
O=C(O)C1(Cc2cccc(-c3ccc(F)c(F)c3)c2)CCOCC1 | -9.122%
CC(=O)N1CCC2(CC1)CC(NS(C)(=O)=O)c1ccccc1O2 (stereo not given) | 119.8%
N#Cc1ccc(OC2CCN(C(=O)COCC3CCCO3)CC2)cc1 (stereo not given) | -13.18%
CCc1nc(CN2CCCC(Cn3nc(C)nc3C)C2)no1 (stereo not given) | 81.07%
COCc1nc(C(=O)N2CCCC2c2c(C)nn(C)c2C)cs1 (stereo not given) | 3.792%
Cc1nc(CN2CCCn3nc(CNC(=O)C4CCC4)cc3C2)co1 | -9.719%
Cc1noc([C@@]23CCO[C@@H]2CCN(C(=O)c2cc(C)c(C)s2)C3)n1 | 6.303%
CN1CCOC[C@H]1c1nc(-c2ccccc2)c[nH]1 | 1.409%
Cc1nc(C)n(CC2CCCN(Cc3cccnc3)C2)n1 (stereo not given) | 89.08%
CCC(=O)N1C[C@@H](C(=O)NC)[C@H](c2ccnc(N3CCCC3)n2)C1.Cl | 103.8%
